# Test results from PubChem BioAssay (NCI).
# The panel holds about 83,000 compounds, 20% with a hit somewhere; the sample as a whole holds those more often.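 Values shown are percent growth following 48 h exposure of cells in 96-well plates to a single concentration of compound; below 10 was considered active.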 A number with no mark means an inactive call. Activity calls are given as the source filed them.
# Key:
# Assay in all cases: NCI-60 one-dose screen, 48 h (100 = growth as untreated, 0 = no growth, -100 = all killed)
# Conditions in all cases: 10 µM unless noted
# [1] = system: NCI-H23 lung
# [2] = system: NCI-H226 lung
# [3] = system: NCI-H322M lung
# [4] = system: HOP-62 NSCLC
# [5] = system: HOP-92 NSCLC
# [6] = system: NCI-H522 lung
# [7] = system: A549/ATCC NSCLC
# [8] = system: 786-0 renal
# [9] = system: COLO 205 colon
# [10] = system: NCI-H460 lung
Structure (SMILES),growth [1],growth [2],growth [3],growth [4],growth [5],growth [6],growth [7],growth [8],growth [9],growth [10]
COc1ccc2nc3cc(Cl)ccc3c(NCCN)c2c1,-33.6% (active),31.8%,-46% (active),-85.8% (active),70.7%,-56.6% (active),-84.5% (active),-88.9% (active),-83.2% (active),–
CC/C=C1/C(=O)C=C[C@@H]1C/C=C\CCCC(=O)OC,74.8%,88.1%,108%,90.5%,91.3%,-38.3% (active),90.2%,82.5%,97.3%,–
Cc1ccc(C)c2c1C(O)(C#Cc1ccccc1)c1ccccc1C2(O)C#Cc1ccccc1 (stereo not drawn),92.4%,89.9%,55.8%,75.1%,3% (active),57.2%,47.5%,70.5%,48.4%,–
COc1cc2c(/C=C3\C(=O)Nc4ccccc43)c(C(=O)O)[nH]c2cc1C,82.5%,89.2%,105%,92%,63.8%,93.5%,106%,108%,120%,–
O=C(CCCCCCN1CC(=O)N2[C@@H](C3CCCCC3)c3[nH]c4ccccc4c3C[C@H]2C1=O)NO,72.2%,97.1%,79%,65.9%,59.1%,–,86.5%,88%,62.9%,61.1%
Cc1ccc(/C=C2\CN(C(=O)C(Cl)Cl)C/C(=C\c3ccc(C)cc3)C2=O)cc1,-35.9% (active),-11.7% (active),-53.7% (active),-16.4% (active),-47.9% (active),-37.3% (active),2.86% (active),-68.6% (active),-63% (active),–
COc1cc(-c2nc(NC(C)=O)sc2-c2ccnc(NCCNS(=O)(=O)c3ccccc3)n2)ccc1Cl,63.4%,57.1%,79.1%,34.2%,25.3%,9.14% (active),25.6%,34.7%,2.47% (active),–
O=C1/C(=C/c2ccccc2)CN(C(=O)c2cccnc2)C/C1=C\c1ccccc1,-30.5% (active),-43.7% (active),34.1%,0.894% (active),78.7%,-25.4% (active),17.2%,-53.8% (active),-29.5% (active),–
CCN1C(=O)N(CC)C2C1NN=c1s/c(=C\c3cc4ccccc4[nH]3)c(=O)n12 (stereo not drawn),34.8%,38.6%,50.6%,16.5%,-5.71% (active),-12.2% (active),0.183% (active),28.9%,-32.5% (active),–
C[C@@H]1CC[C@@]2(OC1)O[C@H]1C[C@H]3[C@@H]4CC=C5C[C@@H](O[C@@H]6O[C@H](CO)[C@@H](O[C@@H]7O[C@@H](CO)[C@H](O)[C@H]7O)[C@H](O)[C@H]6O[C@@H]6O[C@@H](C)[C@H](O)[C@@H](O)[C@H]6O)CC[C@]5(C)[C@H]4CC[C@]3(C)[C@H]1[C@@H]2C,-95.5% (active),-51.8% (active),-87.7% (active),6.56% (active),-67.2% (active),-41.4% (active),-96.8% (active),-89.6% (active),-89.9% (active),–
O=C(O)CCCc1cnc2c3sccc3nc(SCc3c(Cl)cccc3Cl)n12,62.2%,83.1%,55.3%,33.9%,58.7%,–,59.5%,38.5%,28.3%,–
NC(=O)c1ccc(NC(=O)c2oc3ccccc3c2-c2cnn(-c3ccccc3)c2)cc1,-21.9% [50 µM] (active),13.9% [50 µM],23.7% [50 µM],5.91% [50 µM] (active),-27.3% [50 µM] (active),21.4% [50 µM],8.08% [50 µM] (active),-26.8% [50 µM] (active),19.9% [50 µM],–
CC1(C)C2CC=C(/C=N/NC(=O)C3CCC(=O)N3)C1C2 (stereo not drawn),97.7%,106%,107%,110%,99.5%,99.9%,104%,101%,114%,–
O=C(CN1C(=O)/C(=C/c2ccco2)SC1=S)NCCc1c[nH]c2ccc(F)cc12,94.7%,92.4%,102%,117%,102%,82.5%,102%,104%,115%,–
CCCC(O)Cn1ncc(C(=O)OCC)c1NC(=O)NCc1cccc(F)c1 (stereo not drawn),91.2%,112%,93%,100%,71.3%,58.6%,88.4%,73.4%,111%,–
CC(=O)c1c(Nc2ccc(F)c(F)c2F)[nH]c2c(F)cc(F)cc2c1=O,-3.83% (active),-15.6% (active),4.47% (active),-21.5% (active),-18.8% (active),-11.1% (active),4.48% (active),12.1%,-65% (active),–
COc1ccc(C2=Nc3c(N)ncnc3NC(c3cccc(Nc4ccnc5cc(C(F)(F)F)ccc45)c3)C2)cc1 (stereo not drawn),70.1%,64.2%,81.3%,63.7%,31.4%,–,59.8%,59.4%,62.4%,70.9%
CC1O[C@@H]2C[C@@](O)([C@H]1O)n1c3ccccc3c3c4c(c5c6ccccc6n2c5c31)C(=O)NC4=O (stereo partly drawn),33.7%,37.2%,62.8%,13.4%,121%,30.7%,32.3%,48.8%,11.2%,–
O=c1[nH]cnc2c1C(c1ccc(Br)cc1)c1sc3c(F)cccc3c1O2 (stereo not drawn),92.8%,92.2%,88.1%,97.9%,49.2%,88.1%,96.3%,105%,102%,–
Cc1ccc2nc(Cl)c(Cn3nnnc3SCc3ccccc3)cc2c1,91.8%,79.6%,105%,86%,70.6%,77.5%,92.5%,95%,110%,–
C=CCn1c(SCC(=O)Nc2ccc(C(=O)/C=C/c3cc(OC)c(OC)c(OC)c3)cc2)nnc1-c1cc(-c2ccc(OC)cc2)nc2ccccc12,93.4%,94%,97.5%,96.5%,77.4%,86.3%,98.1%,88.7%,104%,–
C=C(c1ccc(C(=O)O)cn1)c1cc2c(cc1C)C(C)(C)CCC2(C)C,80.3%,81%,108%,87.3%,71.5%,65.4%,57.3%,114%,109%,–
O=c1oc2c(cnc3ccccc32)cc1-c1cccs1,101%,107%,–,100%,102%,104%,104%,98.8%,106%,112%
COc1cc(Nc2c3ccc(Cl)cc3nc3ccc(OC)cc23)c2ncccc2c1,50%,62.1%,–,50.1%,-0.879% (active),49.7%,34.3%,60.4%,59.6%,21%
COc1ccc(-c2cc(-c3ccc(OC)cc3)nc(NCCCNc3ccnc4cc(Cl)ccc34)n2)cc1,81.3%,70.5%,–,87.4%,55.9%,87.4%,17.8%,-88.6% (active),2.44% (active),-39.5% (active)
FC(F)(F)c1[nH]ncc1-c1nc2c(N3CCCCC3)cc3[nH]ncc3c2c2c1CCCC2,-9.72% (active),2.93% (active),–,-8.3% (active),-10.2% (active),-28.4% (active),5.13% (active),-1.84% (active),-33.7% (active),3.42% (active)
